# Assay results from PubChem BioAssay AID504862 (Sanford-Burnham Center for Chemical Genomics, 2011).
# The list shows a part of the results. The source made the active and inactive calls.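 The calls were made as follows: active = average inhibition reaching 50% or more with the compound at 20 µM; inactive = the rest.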
# Test system: diaphorase (Clostridium kluyveri)
# Assay: C. kluyveri diaphorase inhibition, resazurin coupling – biochemical, fluorescence intensity, 10 µM NADPH, counter-screen for P. falciparum G6PD inhibitor project, confirmation (AID 504862);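 also: resorufin red fluorescence formed as diaphorase reduces resazurin using NADPH; 0% = DMSO with enzyme and 100% = DMSO without enzyme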
# Conditions: diaphorase-coupled resazurin reduction, NADPH 10 uM, at 20 µM, stronger effect = higher value
row,Structure (SMILES),inhibition
1,CC(C)(C)NC(=O)COc1ccc(CNc2ccc3[nH]c(=O)[nH]c3c2)cc1,27.4% (inactive)
2,O=[N+]([O-])c1c(NCCO)cc(Sc2nc3ccccc3s2)c2nonc12,-9.49% (inactive)
3,O=c1[nH]c2ccccc2n2c(-c3ccccc3)nnc12,37.2% (inactive)
4,O=C(NC1=CC(=O)c2ccccc2C1=O)c1ccccc1,48.7% (inactive)
5,Cn1c(-c2sccc2OCc2cccc(C(F)(F)F)c2)n[nH]c1=S,4.08% (inactive)
6,COc1ccc(OCc2nnc3n2N=C(c2ccccc2)C(CC(=O)O)S3)cc1 (stereo unspecified),-3.99% (inactive)
7,C=CCc1ccccc1OCC(=O)N/N=C/c1ccccc1OCC,43.3% (inactive)
8,O=C1C=CC(=O)N1c1ccc(N2CCCCC2)cc1,-20% (inactive)
9,O=C1/C(=C\c2ccc([N+](=O)[O-])cc2)CS(=O)(=O)C/C1=C/c1ccc([N+](=O)[O-])cc1,-19.8% (inactive)
10,COc1cccc(C(=O)Nc2nnc(S(=O)(=O)N(C)c3ccccc3)s2)c1,89.1% (active)
11,COc1cccc(C(=O)Nc2nnc(S(=O)(=O)N3CCCCC3)s2)c1,72.7% (active)
12,COc1cccc(C(=O)Nc2nnc(S(=O)(=O)N3CCOCC3)s2)c1,69.5% (active)
13,OCCN1CCN(C(=S)c2ccc(-c3ccccc3)cc2)CC1,-9.62% (inactive)
14,COc1ccc2c(c1)c(=Cc1ccc(N(C)C)cc1)c1cc(-c3ccccc3)[n+](C)n12,17.5% (inactive)
15,Cc1ccc(NC(=O)Cn2sc3ccccc3c2=O)cc1,0.47% (inactive)
16,O=C(CN1CCN(c2ccc(O)cc2)CC1)Nc1cc(S(=O)(=O)N2CCOCC2)ccc1Cl,-6.79% (inactive)

row,Structure (SMILES),inhibition
1,CCN1CCCC1CNC(=O)c1ccc2c(c1)NC(=O)/C(=C\c1ccccc1F)S2 (stereo unspecified),-2.12% (inactive)
2,Cc1ccnc(-n2sc3ccccc3c2=O)n1,-36% (inactive)
3,c1ccc(-c2cn3c(n2)CCc2ccc4cccnc4c2-3)cc1,10.4% (inactive)
4,O=C(Nc1nc(-c2ccncc2)cs1)C1COc2ccccc2O1 (stereo unspecified),-37.4% (inactive)
5,Cc1ccc(/C=C/C(=O)Nc2ccc([N+](=O)[O-])c(NC(=O)/C=C/c3ccc(C)o3)c2)o1,-11.9% (inactive)
6,Cc1cccc(C(=O)Nc2nnc(S(=O)(=O)N3CCCCCC3)s2)c1,46.7% (inactive)
7,COc1ccc(CC(=O)NCC(=O)N/N=C/c2cc(Br)ccc2OC)cc1,87.8% (active)
8,COc1ccc(CCn2c(NN=C3CCCC3)nc3c2c(=O)[nH]c(=O)n3C)cc1,7.63% (inactive)
9,CCSc1nnc(NC(=O)c2ccc(C)cc2)s1,61.9% (active)
10,O=C(Nc1nnc(S(=O)(=O)N2CCOCC2)s1)c1cccc(Br)c1,56.5% (active)
11,CCN(CC)c1ccc2oc(=O)c(C)nc2c1,87.7% (active)
12,COc1c(O)ccc2c1CN1CCc3cc4c(cc3C1C2)OCO4 (stereo unspecified),12.4% (inactive)
13,CCOC(=O)C1=C(c2ccc(OC)cc2)C(=O)c2ccccc2C1=O,84.4% (active)
14,O=C(Nc1nnc(S(=O)(=O)N2CCCCCC2)s1)c1cccc(Br)c1,52.1% (active)
15,CCOc1ccccc1/C=N/NC(=O)CNC(=O)COc1ccccc1,96.9% (active)
